{"source": "PubChem BioAssay AID1032", "about": "(The Scripps Research Institute Molecular Screening Center, 2008)", "note": "In all, about 200,000 compounds went through this assay and about 670 (0.34%) were called active. The full list was thinned out, with actives kept by preference. Unmarked numbers belong to inactive results. Cut-off read from the data, not from the text of the source: active = activation above about 22%; inactive = the rest."}
{"biological_target": "Peroxisome proliferator-activated receptor gamma (Homo sapiens) (UniProt P37231)", "sequence (P37231 whole entry, looked up, the tested form may be a part)": "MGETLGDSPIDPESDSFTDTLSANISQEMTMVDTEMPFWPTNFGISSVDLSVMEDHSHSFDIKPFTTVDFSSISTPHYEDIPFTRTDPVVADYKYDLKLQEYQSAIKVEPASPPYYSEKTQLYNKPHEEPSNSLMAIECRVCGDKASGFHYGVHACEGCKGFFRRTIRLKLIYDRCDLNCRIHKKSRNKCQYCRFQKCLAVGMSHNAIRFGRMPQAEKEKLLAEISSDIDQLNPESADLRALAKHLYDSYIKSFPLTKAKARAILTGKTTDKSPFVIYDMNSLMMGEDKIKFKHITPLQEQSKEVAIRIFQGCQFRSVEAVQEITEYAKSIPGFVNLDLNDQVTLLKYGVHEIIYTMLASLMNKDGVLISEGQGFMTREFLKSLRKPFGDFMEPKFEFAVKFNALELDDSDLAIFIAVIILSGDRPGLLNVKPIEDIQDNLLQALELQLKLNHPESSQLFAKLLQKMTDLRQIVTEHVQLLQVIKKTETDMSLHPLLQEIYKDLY", "assay": "agonists of PPARg-SRC-2 recruitment, primary screen, biochemical, HTS (AID 1032);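 note: 0% = vehicle and 100% = reference agonist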", "details": "PPARgamma LBD-SRC-2 recruitment, at 8 µM, hits give high values"}
{"compound": "Cc1ccc(S(=O)(=O)NC(C(=O)N2CCOCCOCCOCCOCC2)c2ccccc2)cc1", "note": "(stereo unspecified)", "activation": "6.3%"}
{"compound": "CCOC(=O)c1c(NC(=O)CNC2CCCc3ccccc32)sc(C(N)=O)c1C", "note": "(stereo unspecified)", "activation": "19.8%"}
{"compound": "COc1cc(C(=S)N2CCOCC2)ccc1O", "activation": "5.98%"}
{"compound": "COCCn1c(SCC(=O)Nc2ccc3c(c2)CCC3)nc2ccccc2c1=O", "activation": "-3.24%"}
{"compound": "O=C(c1ccc(F)cc1)N1CCC(n2nnc3ccccc32)CC1", "activation": "-10.4%"}
{"compound": "Cc1cc(C)nc(NC(=O)c2cccc([N+](=O)[O-])c2)c1", "activation": "-5.12%"}
{"compound": "CCN(CC)CCCNC(=O)c1cc(-c2cccc(Cl)c2)on1", "activation": "0.37%"}
{"compound": "Cc1ccc(C(=O)COC(=O)CCN2C(=O)C3C4CC(C(Br)C4Br)C3C2=O)cc1", "note": "(stereo unspecified)", "activation": "3.47%"}
{"compound": "Cn1c(CO)cnc1SCc1ccccc1", "activation": "5.35%"}
{"compound": "Cc1nc(-c2ccccc2)sc1-c1nc(-c2ccccc2)ncc1S(=O)(=O)c1ccccc1", "activation": "30% (active)"}
{"compound": "CCc1nnc(NS(=O)(=O)c2ccc(N=Cc3c(C)[nH]n(-c4ccc(C)cc4)c3=O)cc2)s1", "activation": "12.6%"}
{"compound": "Cc1ccc(NC(=S)N(CCCN2CCC(C)CC2)Cc2ccco2)cc1", "activation": "-0.03%"}
{"compound": "c1ccc(COc2nsnc2N2CCOCC2)cc1", "activation": "7.85%"}
{"compound": "S=c1[nH]cc(-c2ccc(Cl)cc2)n1-c1ccccc1", "activation": "0.94%"}
{"compound": "O=C(CSc1nc2c(cnn2-c2ccc(F)cc2)c(=O)[nH]1)N1CCCCCC1", "activation": "5.39%"}
{"compound": "Cc1cccc2cc(CN(Cc3ccc4c(c3)OCO4)Cc3nnnn3C3CCCC3)c(=O)[nH]c12", "activation": "27.4% (active)"}
{"compound": "Cn1ccc(=NC=C(C#N)C#N)c2ccccc21", "activation": "-3.24%"}
{"compound": "Fc1ccc(COc2cccc(-c3n[nH]c(=S)o3)c2)cc1", "activation": "44.9% (active)"}
{"compound": "N#Cc1ccsc1NC(=O)CN1CCN(S(=O)(=O)c2cc(Cl)ccc2Cl)CC1", "activation": "0.56%"}
{"compound": "Cc1cccc(C(=O)OCC(=O)NCC(C)C)c1O", "activation": "1.94%"}
{"compound": "Cc1ccc(-c2cc(C(=O)NCc3cn(C)nc3C)c3cc(Br)ccc3n2)cc1", "activation": "37% (active)"}
{"compound": "CN1CCN(C(c2cc3cc4c(cc3[nH]c2=O)OCCO4)c2nnnn2C2CCCC2)CC1", "note": "(stereo unspecified)", "activation": "4.65%"}
{"compound": "CC1=CC=CN2C1=NC(=O)CC2(C)C(=O)N(CC(=O)NC1CCCC1)c1ccccc1C", "note": "(stereo unspecified)", "activation": "1.53%"}
{"compound": "CC(=O)c1cccc(CN2CCC(CO)(Cc3ccccc3)CC2)c1", "activation": "4.63%"}
{"compound": "CC(=O)c1sc2nc(SCC(=O)N3CCCCC3)[nH]c(=O)c2c1C", "activation": "27.8% (active)"}
{"compound": "O=c1oc(/C=C/c2ccccc2)nc2ccccc12", "activation": "-0.23%"}
{"compound": "CCn1c(=O)cc(SCC(=O)NCCC2=CCCCC2)c2ccccc21", "activation": "16.9%"}
{"compound": "Cc1cc(C(F)(F)F)n2ncc(-c3ccccc3)c2n1", "activation": "6.32%"}
{"compound": "CN1CCN(S(=O)(=O)c2ccc(NC(=S)NC(=O)C3CC3)cc2)CC1", "activation": "5.04%"}
{"compound": "Cc1ccc(NC(=O)CCOc2ccccc2)cc1S(=O)(=O)Nc1ccccc1Cl", "activation": "3.41%"}
{"compound": "CC1CC(C)CN(C(=O)CSc2ccsc2[N+](=O)[O-])C1", "note": "(stereo unspecified)", "activation": "0.24%"}
{"compound": "COc1cccc(/C=C2\\SC(=N)N(c3ccc(F)cc3)C2=O)c1", "activation": "3.36%"}
{"compound": "COc1ccc(Cl)cc1C(=O)NCc1cn(C)nc1C", "activation": "8.12%"}
{"compound": "Cc1n[nH]c(=O)nc1N/N=C/c1cccs1", "activation": "3.35%"}
{"compound": "CCCCOC(=O)c1ccc(NC(c2ccc(C)cc2)P(=O)(OC)OC)cc1", "note": "(stereo unspecified)", "activation": "7.71%"}
{"compound": "Cc1cccc(NC(=O)Cn2c(=O)n(Cc3ccccc3)c(=O)c3c(C)c(C)sc32)c1", "activation": "3.34%"}
{"compound": "Cc1cc(NC(=O)CSc2nnc(Nc3ccccc3F)s2)no1", "activation": "0.38%"}
{"compound": "CN(C)c1nccc(NCc2ccccc2)c1C#N", "activation": "9.56%"}
{"compound": "CCOC(=O)c1ccc(NC(=S)N2CCCC2)cc1", "activation": "-1%"}
{"compound": "COC(=O)Cn1cc(C(=O)c2cccs2)c2ccccc21", "activation": "25.2% (active)"}
{"compound": "COc1ccc(OC)c(C(=O)CSc2nnc(-c3cccs3)o2)c1", "activation": "10.1%"}
{"compound": "Cc1c(Cc2ccccc2)c(=O)oc2cc(OCC(N)=O)ccc12", "activation": "4.43%"}
{"compound": "O=C(CN(C(=O)c1csnn1)c1cccc(F)c1)NCc1ccc(F)cc1", "activation": "-2.69%"}
{"compound": "Cc1ccc(-c2nc(C)sc2CC(=O)O)cc1", "activation": "-0.57%"}
{"compound": "CCn1c(SCc2cc(=O)n3ccsc3n2)nc2ccccc21", "activation": "2.48%"}
{"compound": "CCC(c1nnnn1C1CCCC1)N(Cc1cccs1)Cc1cc2cccc(C)c2[nH]c1=O", "note": "(stereo unspecified)", "activation": "7.3%"}
{"compound": "COc1ccccc1C1/C(=C(/O)c2ccc(C)cc2)C(=O)C(=O)N1Cc1ccco1", "note": "(stereo unspecified)", "activation": "-3.88%"}
{"compound": "O=C(N/N=C/c1ccc2c(c1)OCO2)C(=O)N1CCCC1", "activation": "-5.72%"}
{"compound": "CN(C)c1ccc(/C=N/N(Cc2ccccc2)c2ccccc2)cc1", "activation": "11.9%"}
{"compound": "CC(=O)Oc1ccc2c(C)c(CC(C)O)c(=O)oc2c1", "note": "(stereo unspecified)", "activation": "-8.79%"}
{"compound": "CC(=O)Nc1ccc(Nc2c([N+](=O)[O-])cc(S(C)(=O)=O)cc2[N+](=O)[O-])cc1", "activation": "6.76%"}
{"compound": "C=C(C)C1CC=C(C)/C(=N/NC(=O)CCCNc2cccc(C)c2)C1", "note": "(stereo unspecified)", "activation": "3.8%"}
{"compound": "COc1cc2c(cc1OC)C(Nc1ccc(S(N)(=O)=O)cc1)=NC(C)(C)C2", "activation": "77.9% (active)"}
{"compound": "O=C(Nc1ccc(Cl)cc1)C1c2cccc[n+]2CC(=O)N1Cc1ccc2c(c1)OCO2", "note": "(stereo unspecified)", "activation": "-2.95%"}
{"compound": "CC1=C(C)C(=O)OC(C(C)C2CCC3C4CC=C5CC(OC6OC(COC7OC(CO)C(O)C(O)C7O)C(O)C(O)C6O)CC(O)C5(C)C4CCC23C)C1", "note": "(stereo unspecified)", "activation": "-5.38%"}
{"compound": "O=C(CSc1cccc2cccnc12)N/N=C/c1cccnc1", "activation": "27.4% (active)"}
{"compound": "CC1=NCCN1S(=O)(=O)c1cccc([N+](=O)[O-])c1", "activation": "0.1%"}
{"compound": "COc1ccc(/C(O)=C2\\C(=O)C(=O)N(Cc3ccco3)C2c2ccc(OC)cc2OC)cc1", "note": "(stereo unspecified)", "activation": "3.94%"}
{"compound": "CCN(/N=C/c1ccccc1)c1cc(=O)n(C)c(=O)[nH]1", "activation": "-3.6%"}
{"compound": "NC(=O)CSc1oc(-c2cccs2)nc1S(=O)(=O)c1ccccc1", "activation": "36.9% (active)"}
{"compound": "COc1cc(/C=C(/NC(=O)c2ccc(Cl)cc2Cl)C(=O)O)cc(OC)c1OC", "activation": "11.2%"}
